{"source": "PubChem BioAssay (Tox21)", "note": "Records with an inconclusive call do not appear. Calls of active or inactive are those of the source. Calls come from the whole dose curve; as a rule, active = well fitted cell-killing curve with a large enough effect in the repeat runs; inconclusive = weak or mixed curves, or effect the other way; inactive = flat fitted curve, though single readings scatter. % is set by controls: 0 for no effect and ±100 for the full control effect; potency is the fitted concentration of half-maximal effect.", "data": [{"test": "qHTS assay to identify small molecule antagonists of the androgen receptor (AR) signaling pathway using the MDA cell line - cell viability counter screen (AID 743041; note: nearly all actives have a fitted effect of over 45% in size)", "details": "MDA-kb2 viability, CellTiter-Fluor, 16 h, cells co-treated with R1881 androgen agonist; series mostly up to 70.3 µM; viability change, negative = cytotoxic: at the top concentration", "description": "National Center for Advancing Translational Sciences [NCATS]\nNIH Chemical Genomics Center [NCGC]\nU.S. Environmental Protection Agency [EPA]\nNational Institutes of Environmental Health Sciences [NIEHS]\nNational Toxicology Program [NTP]\nU.S. Food and Drug Administration [FDA]\nAndrogen receptor (AR), a nuclear hormone receptor, plays a critical role in AR-dependent prostate cancer and other androgen related diseases. Endocrine disrupting chemicals (EDCs) and their interactions with steroid hormone receptors like AR may cause disruption of normal endocrine function as well as interfere with metabolic homeostasis, reproduction, developmental and behavioral functions. To identify the compounds that inhibit AR signaling, MDA-kb2 AR-luc cell line (from ATCC, deposited by Wilson et al.) was used to screen the Tox21 10K compound library. MDA-kb2 AR-luc cell line is human breast carcinoma cell line that was stably transfected with a luciferase reporter gene under control of the MMTV promoter containing response elements for both androgen receptor (AR) and glucocorticoid receptor (GR). The cytotoxicity of the Tox21 compound library against the MDA-kb2 AR-luc cell line was tested in parallel by measuring the cell viability using CellTiter-Fluor assay (Promega, Madison, WI) in the same wells.\nTox21 Assay Protocol Summary:\nMDA-kb2 AR-luc cells were dispensed at 3,000 cells/4 uL/well of culture medium into white wall/solid-bottom 1536-well plates using a Multidrop Combi (ThermoFisher Scientific, Waltham, MA) dispenser. After the assay plates were incubated at a 37C and 0% CO2 for 5 hr, 23 nL of compounds dissolved in DMSO, positive controls or DMSO only was transferred to the assay plate by a Pintool station (Kalypsys, San Diego, CA), followed by addition of 1 uL of agonist (R1881) in culture medium using a Bioraptr Flying Reagent Dispenser (FRD) workstation (Beckman Coulter, Indianapolis, IN, USA). The plates were incubated at a 37C and 0% CO2 for 16 h. After 15.5 h incubation, 1uL of CellTiter-Fluor reagent (Promega) was added using a Bioraptr FRD to each plate for measuring cytotoxicity. The fluorescence intensity was quantified on a ViewLux plate reader (PerkinElmer, Shelton, CT) following 30 min incubation at 37C and 0% CO2.", "values": [{"smiles": "CN", "viability change, negative = cytotoxic": "5.19% [at 95 µM] (inactive)"}, {"smiles": "[Cl-].[Cl-].[Cl-].[Yb+3]", "viability change, negative = cytotoxic": "2.57% (inactive)"}, {"smiles": "Cc1c([N+](=O)[O-])c(C)c([N+](=O)[O-])c(C(C)(C)C)c1[N+](=O)[O-]", "viability change, negative = cytotoxic": "-12.8% (inactive)"}, {"smiles": "COC(=O)N(OC)c1ccccc1COc1ccn(-c2ccc(Cl)cc2)n1", "Potency": "1.72 µM (active)"}, {"smiles": "[Cl-].[Cl-].[Sn+2]", "viability change, negative = cytotoxic": "2.72% (inactive)"}, {"smiles": "NC(=O)C(Cl)Cl", "viability change, negative = cytotoxic": "4.59% (inactive)"}, {"smiles": "O=c1c2ccccc2c(=O)c2c1cc(Cl)c1[nH]c3c([nH]c12)c(Cl)cc1c(=O)c2ccccc2c(=O)c13", "viability change, negative = cytotoxic": "4.94% (inactive)"}, {"smiles": "O=C(N[C@H]1N=C(c2ccccc2F)c2cccc3c2N(CC3)C1=O)c1cc2ccccc2[nH]1", "viability change, negative = cytotoxic": "2.79% (inactive)"}, {"smiles": "O=S1OCC2C(CO1)C1(Cl)C(Cl)=C(Cl)C2(Cl)C1(Cl)Cl", "note": "(stereo not given)", "viability change, negative = cytotoxic": "-15.6% (inactive)"}, {"smiles": "CSC(=O)c1c(C(F)F)nc(C(F)(F)F)c(C(=O)SC)c1CC(C)C", "viability change, negative = cytotoxic": "4.84% (inactive)"}, {"smiles": "C#CCO", "viability change, negative = cytotoxic": "2.86% (inactive)"}, {"smiles": "c1ccc2nc(N3CCNCC3)ccc2c1", "viability change, negative = cytotoxic": "-0.758% (inactive)"}, {"smiles": "Oc1ccc2[nH]cc(CCCCN3CC=C(c4ccccc4)CC3)c2c1", "viability change, negative = cytotoxic": "-0.345% (inactive)"}, {"smiles": "NC1CCC(CC2CCC(N)CC2)CC1", "note": "(stereo not given)", "Potency": "47.7 µM (active)"}, {"smiles": "CCOP(=O)(OCC)Oc1nc(Cl)c(Cl)cc1Cl", "viability change, negative = cytotoxic": "-18.6% (inactive)"}, {"smiles": "CNC(=O)Oc1cc(C)cc(C(C)C)c1", "viability change, negative = cytotoxic": "2.27% (inactive)"}, {"smiles": "CC1(C)[C@H](/C=C2\\CCSC2=O)[C@@H]1C(=O)OCc1coc(Cc2ccccc2)c1", "viability change, negative = cytotoxic": "-2.1% (inactive)"}, {"smiles": "CCC1COC(Cn2cncn2)(c2ccc(Cl)cc2Cl)O1", "note": "(stereo not given)", "viability change, negative = cytotoxic": "-1.86% (inactive)"}, {"smiles": "CSC(C)(C)/C=N/O", "viability change, negative = cytotoxic": "4.68% (inactive)"}, {"smiles": "O=Cc1ccccc1", "Potency": "inactive"}, {"smiles": "CCN(CC)Cc1nccn1-c1ccc([N+](=O)[O-])cc1C(=O)c1ccccc1Cl", "viability change, negative = cytotoxic": "11.1% (inactive)"}, {"smiles": "CNC(=O)CSP(=O)(OC)OC", "viability change, negative = cytotoxic": "-0.776% (inactive)"}, {"smiles": "COc1cnc(OC)n2nc(NS(=O)(=O)c3c(OCC(F)F)cccc3C(F)(F)F)nc12", "viability change, negative = cytotoxic": "9.69% (inactive)"}, {"smiles": "COP(=S)(OC)Oc1ccc([N+](=O)[O-])c(C)c1", "viability change, negative = cytotoxic": "-11.4% (inactive)"}, {"smiles": "COC(=O)C(C)N(C(=O)c1ccco1)c1c(C)cccc1C", "note": "(stereo not given)", "viability change, negative = cytotoxic": "3.06% (inactive)"}, {"smiles": "CC(Cl)CCl", "note": "(stereo not given)", "viability change, negative = cytotoxic": "-0.305% (inactive)"}, {"smiles": "CNC(=O)O/N=C(\\C)C(C)S(C)(=O)=O", "note": "(stereo not given)", "viability change, negative = cytotoxic": "-8.03% [at 920 µM] (inactive)"}, {"smiles": "CO/N=C(/C1=NOCCO1)c1ccccc1Oc1ncnc(Oc2ccccc2Cl)c1F", "Potency": "30.6 µM (active)"}, {"smiles": "CCCCC/C=C\\C/C=C\\C/C=C\\C/C=C\\CCCC(=O)NCC(=O)O", "viability change, negative = cytotoxic": "-2.98% [at 8.47 µM] (inactive)"}, {"smiles": "CC(O)C(=O)[O][Hg][c]1ccccc1", "note": "(stereo not given)", "Potency": "4.86 µM (active)"}, {"smiles": "O=[N+]([O-])c1ccc(Cl)c(Cl)c1Cl", "viability change, negative = cytotoxic": "-4.26% (inactive)"}, {"smiles": "O=S(=O)(O)F", "viability change, negative = cytotoxic": "1.56% [at 95 µM] (inactive)"}, {"smiles": "N#CSCc1ccccc1", "viability change, negative = cytotoxic": "1.5% [at 95 µM] (inactive)"}, {"smiles": "COCCC#N", "viability change, negative = cytotoxic": "9.25% (inactive)"}, {"smiles": "CCC1(CC)C(=O)N=C(O)NC1=O", "viability change, negative = cytotoxic": "2.17% (inactive)"}, {"smiles": "CC(C)=CC1C(C(=O)OC(C#N)c2cccc(Oc3ccccc3)c2)C1(C)C", "note": "(stereo not given)", "viability change, negative = cytotoxic": "0.805% (inactive)"}, {"smiles": "Nc1cc(Cl)ccc1Cl", "viability change, negative = cytotoxic": "-1.25% (inactive)"}, {"smiles": "COC(=O)c1ccccc1S(=O)(=O)NC(=O)Nc1nc(C)nc(OC)n1", "viability change, negative = cytotoxic": "0.597% (inactive)"}, {"smiles": "CCN(CC)CCN1C(=O)CN=C(c2ccccc2F)c2cc(Cl)ccc21", "viability change, negative = cytotoxic": "-19% (inactive)"}, {"smiles": "C[C@]12C/C(=C/O)C(=O)C[C@@H]1CC[C@@H]1[C@@H]2CC[C@@]2(C)[C@H]1CC[C@]2(C)O", "viability change, negative = cytotoxic": "-5.1% (inactive)"}]}]}
